Compounds with a hit are over-represented: about 1.2% of the library has one in this group of screens.
GoLoco inh red: blocks human Gai1 binding to RGS12 GoLoco peptide, red readout | P63096 | Gai1:RGS12 GoLoco peptide FP, rhodamine, 10 min | Potency, µM (doses to about 61.6 µM), for the others: at the top dose activity, negative = inhibition, usual class: inhibitors | 230,000 compounds, 0.44% hits | AID 880; active = well fitted inhibition curve with a large enough effect, not every such curve was filed as active; inactive = no such curve, though single readings can be large or run the other way; also: potency is read from the fitted curve at half-maximal effect; nearly all actives have a fitted effect of over 30% in size
Tb PGK inh: blocks T. brucei phosphoglycerate kinase; PGK/GAPDH coupled, Kinase-Glo luminescence, 60 min; 380,000 compounds, 0.043% hits; Potency, µM (highest dose often 57.5 µM), for the others: at the top dose activity change, negative = inhibition, usual class: inhibitors; AID 602233; P07378; also: potency is read from the fitted curve at half-maximal effect; nearly all actives have a fitted effect of over 60% in size
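Recombinant glycosomal PGK reaction used 1,3-bisphosphoglycerate generated in-well by GAPDH (100nM final) in 100mM TEA pH 7.6, 5mM MgCl2, 0.01% Tween-20. After 60 minutes at room temperature, ATP was read by Kinase-Glo Plus luminescence end-point.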
PI5P4K alpha inh: PI5P4K alpha (human) kinase inhibition; P48426; PI5P4Kalpha enzyme, ADP-Glo luminescence, 60 min; stronger effect = lower value; max response, %; 330,000 compounds, 1.2% hits; active = max response of -50% or lower; inconclusive = between -30% and -50%; inactive = -30% or higher; also: value at the top dose of about 77 µM
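qHTS, 1536-well: enzyme/substrate mix, compound by pin tool, 5 microM ATP final; RT 60 min; ADP-Glo reagents 1 (45 min) then 2 (30 min); luminescence.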
Pin1 inh: human Pin1 inhibition | Q13526 | Pin1 FP peptide displacement, HiFluor488, 10 min | Potency, µM (highest dose often 115 µM), inactives show at the highest dose activity, negative = inhibition, actives largely listed as inhibitors | 390,000 compounds, 0.009% hits; active = well fitted inhibition curve with a large enough effect in the polarisation, with a control signal flat, not every such curve was filed as active; inconclusive = small, poorly fitted or top-dose-only effect, or effect the other way, or a change in a side signal; inactive = no such curve, though single readings can be large or run the other way; the % refers to the polarisation; also: potency is read from the fitted curve at half-maximal effect
Target sequence (Q13526 whole entry, looked up): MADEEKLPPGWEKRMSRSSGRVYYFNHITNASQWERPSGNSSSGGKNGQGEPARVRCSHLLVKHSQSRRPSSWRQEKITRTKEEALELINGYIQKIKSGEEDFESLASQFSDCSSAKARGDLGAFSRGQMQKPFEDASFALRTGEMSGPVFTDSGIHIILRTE
KAT2A inh: blocks human GCN5L2 histone acetyltransferase; Q92830; GCN5L2 HAT assay, ThioGlo1 CoA-SH fluorescence; Potency, µM (top dose mostly 58.9 µM), without a hit: at the top dose activity change, negative = inhibition, actives largely listed as inhibitors; 390,000 compounds, 0.21% hits; also: potency is read from the fitted curve at half-maximal effect
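Preincubate 20nM GCN5L2 with compound 15 min, RT → add 50uM ThioGlo1 + 75uM H3(1-25) + 70uM acetyl-CoA → read fluorescence 0 and 20 min. Primary qHTS; fluorescent artifacts likely.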
PI4K2A block: inhibitors of human PI4K2A; Q9BTU6; purified PI4K2A, ADP-Glo luminescence, 1 h; stronger effect = lower value; activity change, negative = inhibition, % at 76.9 µM; 420,000 compounds, 0.13% hits; AID 1346378; in the data active = activity change below about -50%; inconclusive = mostly about -30% to -49%;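 also: -100% = wells without enzyme as full effect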
Target sequence (Q9BTU6 whole entry, looked up): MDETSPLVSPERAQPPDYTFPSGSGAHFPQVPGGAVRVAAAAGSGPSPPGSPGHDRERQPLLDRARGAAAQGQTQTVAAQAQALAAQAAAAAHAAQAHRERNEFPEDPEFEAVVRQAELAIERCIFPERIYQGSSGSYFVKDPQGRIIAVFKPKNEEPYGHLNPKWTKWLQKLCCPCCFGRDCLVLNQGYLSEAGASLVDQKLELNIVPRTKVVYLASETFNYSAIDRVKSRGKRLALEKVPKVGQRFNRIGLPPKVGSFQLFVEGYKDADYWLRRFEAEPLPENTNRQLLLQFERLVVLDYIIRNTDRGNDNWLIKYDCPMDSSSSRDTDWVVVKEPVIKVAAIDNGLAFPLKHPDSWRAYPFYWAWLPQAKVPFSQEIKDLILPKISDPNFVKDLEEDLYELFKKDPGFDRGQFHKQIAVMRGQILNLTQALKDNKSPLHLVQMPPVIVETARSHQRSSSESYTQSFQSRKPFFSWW
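In this quantitative HTS, ADP production by PI4K2A was quantified luminescently after 1 h at ambient temperature; 100 microM adenosine served as plate-quality control.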
Numbers without * were called inactive; i = inactive; ? = inconclusive; · = no result shown; [ ] = another dose, or the depositor's remark. Unless noted, calls follow the shape of the dose curve; as a rule, active = well fitted curve in the direction sought with a large enough effect; inconclusive = small, poorly fitted or top-dose-only effect, or another doubt; inactive = no such curve, though single readings can be large; an effect the other way counts as inactive or inconclusive. Unless noted, % is scaled to controls: 0 for no effect and ±100 for the full control effect.

SMILES | GoLoco inh red | Tb PGK inh | PI5P4K alpha inh | Pin1 inh | KAT2A inh | PI4K2A block
CC(C)N=c1scc(-c2cccs2)n1/N=C/c1ccc(O)c(O)c1O | 9% | -13% | -60* | 21% | -8% | -5
Cc1noc(C)c1-c1nc(Nc2ccc(F)cc2)c2ccccc2n1 | 10µM* | · | · | · | ? | ·
Cc1ccc(C2=NN3C(C2)c2ccccc2OC32C(=O)Nc3ccccc32)cc1 (stereo unspecified) | 139% | 2% | -53* | 20% | 0% | -5
Cc1ccc(NNS(=O)(=O)c2ccc(C)cc2)cc1 | -42% | -7% | -63* | 4% | 35µM* | -4
Cc1cc(/C=C2\SC(=S)NC2=O)c(C)n1C1CC1 | 38% | 5% | · | ? | -18% | -1
COc1ccc(-c2ccc3c(c2)[C@@H]2C[C@H]4[C@@H](C(=O)N2CC3)[C@H](C)ON4C)cc1 | · | -5% | 2 | -3% | · | 0
c1ccc2[nH]c(CSc3ncnc4c3oc3ccccc34)nc2c1 | 15% | i | · | ? | 40µM* | -1
CCOc1cc(/C=C2\SC(=S)N(NS(=O)(=O)c3ccccc3)C2=O)ccc1O | · | · | -67* | 100% | -26% | -7
CN(C)c1ccc(/C=N/NC(=O)c2ccc3c(c2)OCCO3)cc1 | · | -7% | -1 | -3% | -13% | 1
COC(=O)CN1C(=O)[C@H]2[C@@H](c3ccc(C)o3)N3C(=O)CN(Cc4ccc(-c5ccccc5)cc4)C(=O)[C@@]3(C)[C@H]2C1=O | · | -3% | -62* | 3% | -23% | 3
O=CN/C=C/c1cc(O)ccc1O | -21% | -8% | -64* | ? | -13% | -10
O=C(CSc1nnc(NC(=O)c2c(F)cccc2F)s1)NC1CCCC1 | · | -2% | 0 | -1% | -6% | -1
COc1ccc(C(=O)/C=C(\C)Nc2ccc(NC(C)=O)cc2)cc1 | -3% | -8% | · | -9% | 13% | -2
CC(=O)C1=C(O)C(=O)OC1c1ccc(Cl)cc1 (stereo unspecified) | 3% | -1% | -16 | 4% | ? | -3
O=S(=O)(c1cccc(-c2n[nH]c(=S)n2-c2ccccc2Cl)c1)N1CCOCC1 | · | -7% | -9 | -8% | -1% | 0
CCOc1ccc(/C=C2\SC(=S)N(NS(=O)(=O)c3ccccc3)C2=O)cc1OC | 9% | -11% | -5 | 6% | -9% | -4
O=c1c2cc(F)ccc2sn1-c1ccccc1 | · | 1% | -85* | 1% | 1.1µM* | -12
COc1ccc(S(=O)(=O)NCc2cccnc2)cc1NC(=O)c1ccccc1C | · | -8% | -73* | ? | · | -5
CC[C@@H](C(=O)[C@@H](C)[C@@H](O)[C@H](C)CCc1ccc(C)c(O)c1C(=O)O)C1O[C@](CC)(C2CC[C@](O)(CC)[C@H](C)O2)C[C@@H]1C (stereo partly specified) | · | · | · | · | 16µM* | ·
COc1cccc(C(c2c(C)[nH]n(-c3ccccc3)c2=O)c2c(C)[nH]n(-c3ccccc3)c2=O)c1OC | -2% | -11% | 1 | -9% | 0% | ?
COc1cc(C2NC(=O)NC(C)=C2C(=O)OCc2ccc(C)cc2)cc(OC)c1OC (stereo unspecified) | · | -10% | -2 | -10% | 3% | 3
Nc1ccc(NC2C[C@@H](C(=O)O)NC2=O)cc1 (stereo partly specified) | 10% | -2% | -3 | -9% | -19% | -20
CC(=O)NC12CC3CC(C1)CC(C(=O)Nc1c(C)n(C)n(-c4ccccc4)c1=O)(C3)C2 | · | 3% | 0 | -4% | 0% | 2
Cc1ccc(S(=O)(=O)/N=C2/NC(=O)/C(=C/c3cc([N+](=O)[O-])ccc3O)S2)cc1 | · | 1% | 268 | ? | -6% | -3
C=CCN1C(C(=O)OC)CN(Cc2cn(Cc3ccc(Cl)cc3)nn2)CCS1(=O)=O (stereo unspecified) | · | · | · | · | · | -8
SMILES | GoLoco inh red | Tb PGK inh | PI5P4K alpha inh | Pin1 inh | KAT2A inh | PI4K2A block
C/C=C/C=C/C(=O)N1CC2(CC(c3cccc(NC(=O)/C=C/C)c3)=NO2)C[C@@H]1C(N)=O (stereo partly specified) | -16% | -6% | -51* | ? | -2% | -11
CCN(CC)S(=O)(=O)c1ccc(N=Nc2c(N)[nH]c(=O)[nH]c2=O)cc1 | 15% | -10% | -67* | -4% | -4% | 5
O=C(O)C1OC(Oc2c(-c3ccc(O)c(O)c3)oc3cc(O)cc(O)c3c2=O)C(O)C(O)C1O (stereo unspecified) | -6% | 25µM* | ? | ? | -8% | -4
CN(C)S(=O)(=O)c1cccc(-c2nn(-c3ccccc3)cc2/C=C2\SC(=S)NC2=O)c1 | 20% | ? | -86* | -13% | ? | -7
O=C(CSc1nnc(SCc2ccccc2)s1)N/N=C/C=C/c1ccco1 | 6% | -10% | -96* | ? | ? | -22
O=C(O)C/C(=C\c1ccc(N2CCOCC2)c([N+](=O)[O-])c1)c1nc2ccccc2s1 | 13% | -8% | -54* | ? | -16% | 3
COc1ccc(OCC(=O)Nc2ccc(C)cc2)cc1 | 3% | 1% | 0 | ? | -17% | -1
Cc1ccc(Cl)cc1NC(=O)CSc1nc(C)c(C)c(C)c1C#N | · | 1% | · | -2% | -3% | -2
CNC(=O)[C@H]1O[C@H](n2cnc3c(NCc4cccc(I)c4)nc(Cl)nc32)[C@@H](O)[C@@H]1O | 7% | · | · | · | -18% | ·
C=CCC1=C/C(=C\c2c(N)n3nc(CC(=O)N4CCCC4)sc3nc2=O)C=C(OC)C1=O | · | 2% | -1 | 5% | -18% | 5
COc1ccc(OC)c(CN(CCCN2CCOCC2)C(=O)Nc2ccccc2)c1 | -6% | 1% | · | -4% | -4% | 0
Cc1ccc(-c2onc3ccc(C(=O)/C=C/N(C)C)cc23)cc1 | · | -9% | ? | 3% | ? | 1
O=C(O)C1Nc2c(C(=O)N3CCOCC3)cccc2C2C=CCC12 (stereo unspecified) | -26% | ? | -62* | ? | -4% | -24
COc1ccc(/C=C2\SC(=S)N(NS(=O)(=O)c3ccc(C)cc3)C2=O)c(OC)c1 | · | -2% | -76* | 1% | -13% | -6
COc1ccc(N(CC(=O)N/N=C(\C)c2cccs2)S(=O)(=O)c2ccccc2)cc1Cl | -2% | · | · | · | 0% | ·
Clc1ccccc1-c1nc(NC2CCNCC2)c2ccccc2n1 | 0% | · | · | · | 28µM* | ·
Cc1ccnc(NS(=O)(=O)c2ccc(N=[N+]=[N-])cc2)n1 | -1%[14.2 µM] | · | · | · | · | ·
CCCCCCCCCC(=O)O | 11% | 1% | -2 | -10% | -3% | -2
COc1ccc(NC(=S)NNC(=S)Nc2cccc(C(F)(F)F)c2)cc1 | -2% | 0% | -78* | 4% | ? | 2

Source: PubChem
